Assay results reported in PubChem BioAssay (NCI).
About 79,000 compounds went through this panel and 15% of them were active in at least one assay; those are over-represented in the sample as a whole. The source made the active and inactive calls. Rule as the data show it: active = growth inhibition above about 70%; inactive = the rest.

Assays:
[1] = NCI Yeast Anticancer Drug Screen. Data for the rad50 strain (AID 155);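 also: 0% = growth of vehicle-only cultures of the same strain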; conditions: S. cerevisiae rad50 strain growth inhibition; at 50.0 µM; hits give high values
Procedure, shortened: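 Genetically altered yeast (DNA repair pathway); compound treatment; growth inhibition vs vehicle ctrl.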

[2] = NCI Yeast Anticancer Drug Screen. Data for the mec2-1 strain (AID 157); conditions: S. cerevisiae mec2-1 strain, at 50.0 µM, hits give high values
Procedure, shortened: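 Yeast mec2-1 mutant treated with compound. Readout: growth inhibition vs vehicle controls.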

[3] = NCI Yeast Anticancer Drug Screen. Data for the sgs1 mgt1 strain (AID 161);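 also: 0% = growth of cultures given vehicle only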; conditions: S. cerevisiae sgs1 mgt1 strain, at 50.0 µM, hits give high values
Procedure, shortened: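 Test agents were incubated with a DNA-repair-mutant yeast strain. Growth was then read and compared against vehicle-treated controls.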

[4] = NCI Yeast Anticancer Drug Screen. Data for the cln2 rad14 strain (AID 165);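 also: 0% = growth equal to vehicle treated cultures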; conditions: S. cerevisiae cln2 rad14 strain, at 50.0 µM, hits give high values
Procedure, shortened: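 cln2 rad14 yeast strain; compound exposure; growth inhibition read vs vehicle controls.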

[5] = NCI Yeast Anticancer Drug Screen. Data for the bub3 strain (AID 167); conditions: S. cerevisiae bub3 mutant strain, at 50.0 µM, hits give high values
Procedure, shortened: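 Yeast carrying a defined mutation is treated with each compound, and growth is compared with that of vehicle-exposed cells to give inhibition.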

[6] = NCI Yeast Anticancer Drug Screen. Data for the mlh1 rad18 strain (AID 175); conditions: S. cerevisiae mlh1 rad18 strain growth inhibition; at 50.0 µM; hits give high values
Procedure, shortened: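 Yeast w/ defined DNA-repair lesions; compound exposure; growth vs vehicle controls → % inhibition.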

Measured: growth inhibition

CC1OC(c2ccc(Cl)cc2Cl)OC1C (stereo unspecified)
inactive: [1] 6.45% | [2] -0.9% | [3] 2.65% | [4] 0.7% | [5] 0.95% | [6] 1.5%

CN(C)c1ccc(/C=c2\sc3nc4ccccc4n3c2=O)cc1
inactive: [1] -8.75% | [2] -32.3% | [3] -13.1% | [4] -15.3% | [5] -16.5% | [6] -21.4%

CCOc1ccc2nc(NC(=O)C(=O)C(C(=O)c3ccccc3-c3ccccc3)C3OC(=O)c4ccccc43)sc2c1 (stereo unspecified)
inactive: [1] -18.7% | [2] 23.9% | [3] -19% | [4] 23.1% | [5] -32.1% | [6] -28.6%

COc1ccc(C(c2cc3c(cc2O)OCO3)N2CCN(C(c3ccc(OC)cc3)c3cc4c(cc3O)OCO4)CC2)cc1 (stereo unspecified)
inactive: [1] 17.1% | [2] 0% | [3] 5.05% | [4] 15.1% | [5] -1.65% | [6] 19.8%

O=C(/C=C\c1ccccc1)C(C(=O)/C=C/c1ccccc1)C(=O)c1ccccc1 (stereo unspecified)
inactive: [1] -1.5% | [2] -3.05% | [3] 3.15% | [4] 14.9% | [5] -1.25% | [6] 32.8%

O=C(CN1C(=O)c2cccc3c(Br)ccc(c23)C1=O)c1ccc(F)cc1
inactive: [1] -10.4% | [2] -14.7% | [3] 7.6% | [4] 18.7% | [5] -12% | [6] 1.3%

CC1CC(=O)Nc2ncccc2N1 (stereo unspecified)
inactive: [1] 5.75% | [2] -4.2% | [3] 4.2% | [4] -28.6% | [5] 8.05% | [6] -9.45%

CCSc1nc(C)nc2c1cnn2-c1ccccc1
inactive: [1] -0.1% | [2] -6.7% | [3] -2.65% | [4] -35.6% | [5] -13.8% | [6] 1.95%

CCOC(=O)C(=[N+]=[N-])C(=O)c1ccc(OS(C)(=O)=O)c(OS(C)(=O)=O)c1
inactive: [1] 7.8% | [2] -1.05% | [3] 13% | [4] 22.3% | [5] -0.2% | [6] 11.9%

COc1ccc2c(c1OC)C(=O)OC2(O)C1=NCCc2cc3c(cc21)OCO3 (stereo unspecified)
inactive: [1] 19% | [2] -7.25% | [3] 8.1% | [4] 21.3% | [5] 4.05% | [6] 13.2%

CCOC(=O)c1sc(Nc2cc(Cl)ccc2Cl)nc1C
inactive: [1] -6.2% | [2] -19.6% | [3] -9.2% | [4] -2% | [5] -8.3% | [6] -15.1%

O=C1OC2C(Cl)CC(Cl)CC2C=C1c1cccc([N+](=O)[O-])c1 (stereo unspecified)
inactive: [1] -3.3% | [2] 12.2% | [3] -16.6% | [4] -21.9% | [5] 11.8% | [6] -0.4%

CN=C(NN(C)C)c1ccc(NC(=O)c2ccc(C(=O)Nc3ccc(C(=NC)NN(C)C)cc3)cc2)cc1
inactive: [1] 8.4% | [2] 7.65% | [3] 10.8% | [4] 10.1% | [5] -13.8% | [6] 13.9%

c1cc2c3c(c1)ccc1ccc4cccc(c4c13)O2
inactive: [1] -26.4% | [2] -2.4% | [3] -24.2% | [4] -0.7% | [5] -3.45% | [6] -47.9%

O=C(O)CNCc1ccc(F)cc1
inactive: [1] -1.85% | [2] -10% | [3] -14.7% | [4] -74.4% | [5] 13.2% | [6] -5.9%

Nc1ccc2c(c1)C(=O)c1cc(C(=O)O)ccc1-2
inactive: [1] 21.2% | [2] -2.55% | [3] 9.75% | [4] 15.9% | [5] 12.8% | [6] -10.1%

O=C(N/N=C\c1ccc2c(c1)CCC2)c1cccc2ccccc12
inactive: [1] -5.9% | [2] 1.35% | [3] -11.9% | [4] -6.1% | [5] 10.2% | [6] -2.9%

CC1CN(N)C(=O)O1 (stereo unspecified)
inactive: [1] -3.9% | [2] -18.4% | [3] -19% | [4] 2.9% | [5] 2.6% | [6] -21.9%

O=C1N(c2cccc(F)c2)C(=O)N1c1cccc(F)c1
inactive: [1] 27.4% | [2] 3.3% | [3] -9.1% | [4] 13.2% | [5] -1.1% | [6] 5.5%

CCC1C(OC)=CC2(CC)CC1(OC)OC2=O (stereo unspecified)
inactive: [1] -4.75% | [2] -0.3% | [3] -1.2% | [4] -2.45% | [5] 7.45% | [6] -3.35%

CC(C)NC(N)=O
inactive: [1] 29.8% | [2] 16% | [3] 26.4% | [4] 19.1% | [5] 2.35% | [6] 16.4%

[N-]=[N+]=NCC(O)Cn1cnc2c(NC(=O)c3ccccc3)ncnc21 (stereo unspecified)
inactive: [1] -14.7% | [2] -0.15% | [3] 0.85% | [4] -16.1% | [5] 8.6% | [6] 7.2%

O=C(CC(=O)N(C(=O)/C=C\c1ccccc1)c1ccc(Cl)cc1)N1N=C(c2ccccc2)C(N=Nc2cccc([N+](=O)[O-])c2)C1=O (stereo unspecified)
inactive: [1] 7.5% | [2] 3.45% | [3] 9.5% | [4] 1.75% | [5] 14.7% | [6] 5.5%

COC(=O)CC1NC(=O)[C@]1(C)[C@H](C)O (stereo partly specified)
inactive: [1] -37.1% | [2] -16.2% | [3] -33% | [4] -14.3% | [5] -48.4% | [6] -48.9%

CCCCCCCCCCCCN1CCCN(CCCCCCCCCCCC)CC1
active: [2] 99.2% | [4] 96.7% | [5] 98.7% | [6] 99.2%
inactive: [1] 56.7% | [3] 7.45%

COc1ccc(N=NN(C(C)=O)c2ccccc2)cc1
inactive: [1] 2.85% | [2] 10.2% | [3] 35.5% | [4] -5.75% | [5] -1% | [6] 19.1%

COc1ccc(NC(=S)NN)cc1
inactive: [1] 2.95% | [2] -7.75% | [3] 18.9% | [4] -6% | [5] 13.9% | [6] 6.2%

O=C1CSC(c2cccnc2)N1CCN1C(=O)CSC1c1cccnc1 (stereo unspecified)
inactive: [1] 3.75% | [2] 4.15% | [3] -11.5% | [4] -2.4% | [5] -1.6% | [6] 19.4%

CCOC(=O)C(CNCc1ccccc1)C1CCCCC1 (stereo unspecified)
inactive: [1] 8.65% | [2] 1.65% | [3] 18.2% | [4] -0.7% | [5] 5.85% | [6] 16.1%

Cc1ccccc1NC(=O)Nc1ccccc1C
inactive: [1] -3.8% | [2] -15.3% | [3] 3.45% | [4] -23% | [5] -20.2% | [6] -11.9%

COC(=O)CCCC(=O)NC1=C(NCc2ccccc2)C(=O)c2ccccc2C1=O
inactive: [1] 10.1% | [2] 12.3% | [3] 33.6% | [4] 13.8% | [5] 32.1% | [6] -0.35%

CCCCNC(=O)c1cc(S(=O)(=O)n2cc[nH]c2=O)c(SC)cc1Cl
inactive: [1] 4.1% | [2] 2.7% | [3] 15.8% | [4] -2.75% | [5] -5.05% | [6] 31.2%

COc1ccc(Nc2nc(N)nc3c2ncn3C2OC(CO)C(O)C2O)cc1 (stereo unspecified)
inactive: [1] -9.6% | [2] -17.9% | [3] -13.2% | [4] -7% | [5] 2.05% | [6] -11.5%

CCOCCOC(=O)CCC1CCCCC1
inactive: [1] 29.8% | [2] 16.5% | [3] 9.1% | [4] 11.2% | [5] 19% | [6] 29.6%

CC(=O)NNc1nc(C)c(C(/C=C/c2ccccc2O)=N/N=C(N)N)s1
inactive: [1] -19.2% | [2] -19.4% | [3] -21.4% | [4] -7.1% | [5] -10.6% | [6] -33.2%

C(=C\c1ccc(-c2ccccc2)cc1)/c1ccc(-c2ccccc2)cc1
inactive: [1] -16.2% | [2] -19.9% | [3] 4.4% | [4] -5.3% | [5] -16.7% | [6] -16.4%

OC1CC2CCCCC2CC1Cl (stereo unspecified)
inactive: [1] 6.15% | [2] 1.35% | [3] 0.7% | [4] -16.6% | [5] -19.1% | [6] 5.5%

CC(O)CSCC(C)O (stereo unspecified)
inactive: [1] 10.1% | [2] -4.2% | [3] -16.7% | [4] 12.4% | [5] -7.7% | [6] 3.05%

COc1ccc2c(c1)CCN1CCCc3ccc(OC)cc3C21 (stereo unspecified)
inactive: [1] 18.9% | [2] 30.3% | [3] 24.6% | [4] 55.1% | [5] 31.4% | [6] 46.7%

O=P(O)(O)c1ccccc1Oc1ccccc1
inactive: [1] 7.8% | [2] 7.55% | [3] 26.3% | [4] 29.1% | [5] 8.05% | [6] 6.95%

NC1(C(=O)O)CCCc2ccccc21 (stereo unspecified)
inactive: [1] 13.3% | [2] 8.15% | [3] -1.1% | [4] -1.7% | [5] -12.6% | [6] 8.95%
